{
  "source": "PubChem BioAssay AID1578",
  "about": "(Sanford-Burnham Center for Chemical Genomics, 2009)",
  "note": "The campaign covered roughly 290,000 compounds. About 3,000 (1%) were called active. Rule as the data show it: active = inhibition mostly above about 36% (no sharp cut-off); inactive = mostly below about 34%. Many of the other results were omitted from the sample, so actives are more common in it than they were.",
  "data": [
    {"assay": "inhibition of NOD1-driven NF-kB reporter – cell-based, luminescence, uHTS, primary screen (AID 1578);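 also: HEK-293T reporter cells stimulated with the NOD1 agonist gamma-tri-DAP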", "conditions": "NOD1-driven NF-kB luciferase reporter cells, at 4 µM, active compounds read high", "values": [
      {"smiles": "O=C(c1ccc(S(=O)(=O)Cc2ccccc2Cl)c([N+](=O)[O-])c1)N1CCOCC1", "inhibition": "13.5% (inactive)"},
      {"smiles": "CC(=O)N1CC(C)Sc2ccc(S(=O)(=O)N3CCCCC3)cc21", "note": "(stereo not drawn)", "inhibition": "6.9% (inactive)"},
      {"smiles": "CCOC(=O)c1c2c3c(cccc3[nH]c1=O)C(=O)c1ccccc1-2", "inhibition": "-40.2% (inactive)"},
      {"smiles": "Cc1cc(C)nc(NC(=O)Cc2ccc([N+](=O)[O-])cc2)c1", "inhibition": "-15.5% (inactive)"},
      {"smiles": "COc1ccc(NC(=S)NC(NC(C)=O)C(Cl)(Cl)Cl)c([N+](=O)[O-])c1", "note": "(stereo not drawn)", "inhibition": "-5.3% (inactive)"},
      {"smiles": "O=C(Nc1ccccc1F)C1CCN(C(=O)NCc2ccccc2)CC1", "inhibition": "-18% (inactive)"},
      {"smiles": "CCOc1ccc(NC(=O)C2CCCN(S(=O)(=O)c3cnc[nH]3)C2)cc1", "note": "(stereo not drawn)", "inhibition": "-9.3% (inactive)"},
      {"smiles": "O=C(NNC1=Nc2ccccc2SC1)c1ccc(Cl)cc1", "inhibition": "78.1% (active)"},
      {"smiles": "Cc1ccc2nc(-c3cc(-c4ccccc4)no3)cn2c1", "inhibition": "-4.9% (inactive)"},
      {"smiles": "CCn1c(Cc2ccccc2)nnc1SCC(=O)Nc1cc(C)on1", "inhibition": "5% (inactive)"},
      {"smiles": "CC(C)(C)c1nnc(N/N=C/c2cc(Br)ccc2O)n(N)c1=O", "inhibition": "68.7% (active)"},
      {"smiles": "CCC(C)N1C(=O)CCC1C(=O)N1CCN(c2ccccc2F)CC1", "note": "(stereo not drawn)", "inhibition": "2.8% (inactive)"},
      {"smiles": "COC(=O)Cc1ccc(NC(=O)c2ccc(NC(=O)c3ccco3)cc2)cc1", "inhibition": "-16% (inactive)"},
      {"smiles": "CCCn1c(=O)c(C(=O)Nc2cnccn2)c(O)c2ccccc21", "inhibition": "-22.7% (inactive)"},
      {"smiles": "Cc1cc(C(=O)NCC2COc3ccccc3O2)c2ccccc2n1", "note": "(stereo not drawn)", "inhibition": "-14.4% (inactive)"},
      {"smiles": "Cc1cccc(Nc2nc3c(s2)CCCC3)c1", "inhibition": "-49.8% (inactive)"},
      {"smiles": "CCOC(=O)/C(=C/c1ccc(OC(=O)c2ccccc2)cc1)C(C)=O", "inhibition": "-13.5% (inactive)"},
      {"smiles": "COC(=O)c1cc(CNC(=O)c2ccc(N3CCCC3)c([N+](=O)[O-])c2)ccc1OC", "inhibition": "-43.2% (inactive)"},
      {"smiles": "O=C(NC(=O)c1ccccc1)Nc1ccccn1", "inhibition": "64.2% (active)"},
      {"smiles": "Cc1ccc(-c2csc(N(C)C(=O)c3c(C)nn(-c4ccccc4)c3Cl)n2)cc1", "inhibition": "33.6% (inactive)"},
      {"smiles": "CCOC(=O)c1c(NC(=O)N/N=C/c2ccc(O)c(OC)c2)sc(C(C)=O)c1C", "inhibition": "53.1% (active)"},
      {"smiles": "NC(=O)C1CCN(c2ccc(S(=O)(=O)N3CCCCC3)cn2)CC1", "inhibition": "-25.2% (inactive)"},
      {"smiles": "COc1ccc([N+](=O)[O-])cc1Nc1ncnc2ccccc12", "inhibition": "-1.9% (inactive)"},
      {"smiles": "CCN(CC)S(=O)(=O)c1cc(NC(=O)COC(=O)c2ccc(NC(=O)CC#N)cc2)ccc1C", "inhibition": "-16.4% (inactive)"},
      {"smiles": "O=C(NCc1ccccc1)C1COc2ccccc2O1", "note": "(stereo not drawn)", "inhibition": "-48.6% (inactive)"},
      {"smiles": "C=CCN(CC=C)C(=S)NC(=O)c1ccc(C)c(Br)c1", "inhibition": "108% (active)"},
      {"smiles": "CCCC(=O)C1=C(O)C(C(=O)OC)C(C)(C)CC1=Nc1ccc(OC)cc1", "note": "(stereo not drawn)", "inhibition": "-37.1% (inactive)"},
      {"smiles": "Cc1ccc(NC(=O)Cn2c(=O)cnc3ccccc32)cc1S(=O)(=O)N(C)C", "inhibition": "-22.2% (inactive)"}
    ]}
  ]
}
